High-throughput results (PubChem BioAssay)
WRN inhibitor: qHTS for Inhibitors of WRN Helicase; Bifunctional 3'-5' exonuclease/ATP-dependent helicase WRN (Homo sapiens), Q14191; WRN helicase unwinding, fluorescent forked duplex, kinetic; Potency, µM (titrated, usually from 114 µM), without a hit: at the highest dose activity change, negative = inhibition, most hits filed as inhibitors; 360,000 compounds, 0.46% hits; also: % is scaled to controls: 0 for no effect and ±100 for the full control effect; nearly all actives have a fitted effect of over 55% in size
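Fluorescence dequenching readout, ex 525 nm/em 598 nm, kinetic mode: forked duplex DNA (100 nM final) with adjacent fluorophore and quencher unwound by WRN (20 nM final) with 2 mM ATP. Compound preincubation 15 min, room temperature.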
POLK inh: qHTS for Inhibitors of Polymerase Kappa | DNA polymerase kappa (Homo sapiens), Q9UBT6 | purified Pol kappa, fluorescent DNA synthesis assay, 10 min | Potency, µM (top dose mostly 107 µM), for inactives: at the top dose activity, negative = inhibition, actives largely listed as inhibitors | 400,000 compounds, 0.53% hits | AID 588579, 2011; also: % is scaled to controls: 0 for no effect and ±100 for the full control effect
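Kinetic fluorescence readout at 0 and 10 min followed reaction start with substrate at 50 nM final. Beforehand, enzyme (10 nM Pol kappa) stood 15 min with compound at room temperature; buffer-only wells were negative controls.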
POLB inh: qHTS Assay for Inhibitors of DNA Polymerase Beta | P06746 | Pol beta primer extension/strand displacement, fluorescence kinetic | Potency, µM (highest dose often 114 µM), without a hit: at the highest dose activity change, negative = inhibition, usual class: inhibitors | 340,000 compounds, 1.3% hits; also: % is scaled to controls: 0 for no effect and ±100 for the full control effect
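Pol beta (10 nM) was preincubated with compound for 15 min at room temperature. The reaction was then started with 50 nM substrate and read immediately and after a further 10 min at room temperature.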
POLI inh: qHTS for Inhibitors of Polymerase Iota. AID 588590, 2011. Potency, µM (series often up to 115 µM), for inactives: at the highest dose activity, negative = inhibition, actives largely listed as inhibitors. Pol iota fluorescent replication assay, 10 min. 390,000 compounds, 1% hits
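Fluorescent replication assay read twice, at 0 min and 10 min after adding 50 nM (final) substrate. Enzyme (10 nM) and compounds were first incubated 15 min at room temperature; enzyme-free buffer wells were negative controls.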
FEN1 inh: qHTS Assay for the Inhibitors of Human Flap endonuclease 1 (FEN1) | P39748 | Recombinant FEN1 flap cleavage, fluorescence, 15 min | Potency, µM (series often up to 114 µM), for inactives: top-dose activity change, negative = inhibition, most hits filed as inhibitors | 390,000 compounds, 0.35% hits | AID 588795, 2011; also: % is scaled to controls: 0 for no effect and ±100 for the full control effect; nearly all actives have a fitted effect of over 65% in size
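FEN1 at 10 nM preincubated with compounds 15 min at room temperature, then flap DNA substrate added at 50 nM final. Signal read at 0 and 15 min; concentration-response fitted with four-parameter Hill equation.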
POLH inh: qHTS for Inhibitors of Polymerase Eta; DNA polymerase eta (Homo sapiens), Q9Y253; recombinant Pol eta, fluorescent DNA replication assay; Potency, µM (doses to about 114 µM), inactives show at the top dose activity change, negative = inhibition, usual class: inhibitors; 390,000 compounds, 1.2% hits; AID 588591, 2011; also: % is scaled to controls: 0 for no effect and ±100 for the full control effect
Target sequence (Q9Y253 whole entry, looked up): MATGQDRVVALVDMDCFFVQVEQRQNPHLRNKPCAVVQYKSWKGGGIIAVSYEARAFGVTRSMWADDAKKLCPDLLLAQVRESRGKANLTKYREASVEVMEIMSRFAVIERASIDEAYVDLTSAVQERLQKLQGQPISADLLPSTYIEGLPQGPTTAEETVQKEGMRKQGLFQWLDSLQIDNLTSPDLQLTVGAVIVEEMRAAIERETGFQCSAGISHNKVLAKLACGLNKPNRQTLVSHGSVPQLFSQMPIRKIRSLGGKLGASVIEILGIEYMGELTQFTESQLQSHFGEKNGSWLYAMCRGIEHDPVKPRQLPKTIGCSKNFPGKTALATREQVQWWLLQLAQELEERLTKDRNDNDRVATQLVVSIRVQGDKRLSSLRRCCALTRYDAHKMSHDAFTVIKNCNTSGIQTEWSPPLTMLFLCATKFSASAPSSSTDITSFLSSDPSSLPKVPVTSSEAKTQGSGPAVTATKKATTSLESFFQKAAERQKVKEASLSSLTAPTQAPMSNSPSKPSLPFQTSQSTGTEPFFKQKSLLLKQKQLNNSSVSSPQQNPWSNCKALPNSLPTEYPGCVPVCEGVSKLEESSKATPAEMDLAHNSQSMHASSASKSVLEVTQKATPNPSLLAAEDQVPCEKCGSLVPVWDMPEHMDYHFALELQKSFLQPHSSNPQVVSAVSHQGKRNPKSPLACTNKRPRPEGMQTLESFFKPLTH
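Fluorescent replication assay: 50 nM final substrate added after a 15 min room-temperature compound preincubation with 10 nM enzyme. Signal taken at 0 min and again at 10 min.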
* = called active by the depositor; u = inconclusive; x = no result given; [ ] = another dose, or the depositor's remark. Only some compounds are listed: those with a hit (about 2.4% of all), similar ones and a draw of the others. Calls follow the shape of the dose curve; as a rule, active = well fitted curve in the direction sought with a large enough effect; inconclusive = small, poorly fitted or top-dose-only effect, or another doubt; inactive = no such curve, though single readings can be large; an effect the other way counts as inactive or inconclusive. Potency is read from the fitted curve at half-maximal effect.

SMILES | WRN inhibitor | POLK inh | POLB inh | POLI inh | FEN1 inh | POLH inh
Cc1cc(O)c2c(c1O)C(=O)[C@]13C(=C2O)C(=O)[C@@H]2[C@@H](O)[C@H]1[C@@H]1[C@H](O)[C@H]3C(=O)C3=C(O)c4c(O)cc(C)c(O)c4C(=O)[C@]312 | 56µM* | 3.5µM* | x | 3.2µM* | u | 5.6µM*
COc1cccc(C2C3=C(N=c4s/c(=C\c5ccc(OCC(=O)O)cc5)c(=O)n42)c2ccccc2CC3)c1 (stereo unspecified) | -20% | -16% | u | -4% | -17% | 89µM*
C/C(=N\NC(=O)c1ccc(Br)cc1)C1C(=O)c2ccccc2C1=O | -30% | -12% | 22% | 8% | -3% | -17%
O=C(COC(=O)C1CC2C=CC1C2)NCc1ccc(F)cc1 (stereo unspecified) | -9%[57.1 µM] | -2% | 22% | 21% | 3% | -12%
Cc1ccc(-c2cc(C(=O)N/N=C/c3ccc(Cl)cc3)n[nH]2)o1 | -28% | -4% | 25µM* | u | -19% | u
O=C(NN=C1c2ccccc2-c2ccccc21)c1ccccc1Br | -3% | -4% | 0.28µM* | u | 0% | -5%
O=C(O)CN(CC(=O)O)Cc1cc2c(-c3ccccc3C(=O)O)c3cc(CN(CC(=O)O)CC(=O)O)c(=O)cc-3oc2cc1O | x | 7.1µM* | x | x | x | x
O=C(COC(=O)Cc1ccc(S(=O)(=O)N2CCOCC2)s1)NCc1ccccc1 | -4% | -21% | 0% | 17% | 4% | u
COc1cc(/C=C/C(=O)OCC(=O)Nc2ccc(S(N)(=O)=O)cc2)ccc1O | -14% | u | 1% | u | -16% | 50µM*
COc1cc(/C=N/Nc2ccccc2[N+](=O)[O-])ccc1OC(=O)c1ccccc1F | -5% | -3% | 5% | 42% | 14% | -11%
O=C(COC(=O)c1cccc2ccccc12)Nc1ncc(C(F)(F)F)cc1Cl | -6% | -4% | 0% | 1% | -9% | -4%
Cc1ccccc1OCC(=O)NCC(=O)OCC(=O)c1ccc2c(c1)CCCC2 | x | -14% | x | 14% | -1% | x
C(=C/c1nccc2c1[nH]c1ccccc12)/c1ccc2c(c1)OCO2 | -23% | -14% | u | 1% | 45µM* | -26%
CC(C)(C)OC(=O)N1CCC(c2c(C(=O)N3CCN(c4ncccn4)CC3)cnn2-c2ccc(F)cc2)CC1 | x | -13% | 3% | 10% | 18% | -7%
Oc1c(CN2CCOCC2)cc(CN2CCOCC2)c(O)c1O | 22µM* | u | x | u | u | u
CCCn1cc(S(=O)(=O)CC(=O)Nc2ccc(OCC)cc2)c2ccccc21 | -4% | -9% | 89µM* | 15% | -4% | -8%
CC(=O)c1cc(-c2ccc(F)cc2)n(CC(=O)NCc2ccc(C)cc2)c1C | x | -7%[60.1 µM] | -3% | 9% | 2% | -4%
O=c1c(OC2OC(CO)C(O)C(O)C2OC2OC(CO)C(O)C(O)C2OC2OC(CO)C(O)C(O)C2O)c(-c2ccc(O)c(O)c2)oc2cc(O)cc(O)c12 (stereo unspecified) | -7% | 56µM* | u | 50µM* | -25% | u
CCn1c(C)c(CS(=O)(=O)c2ccccc2)[nH]c1=O | 18µM* | -5% | 60% | u | 9% | 4%
Cc1ccc(/C=C2/C(=N)N3N=C(CC(=O)N4CCCC4)SC3=NC2=O)cc1 | -13% | -6% | 8% | 1% | -10% | -5%
O=C(CCCCCNC(=S)Nc1ccc(Cl)cc1)C[N+](=O)[O-] | -9% | 1% | 11% | 12% | 2% | -18%
Cc1ccc(CSC2=Nc3ccccc3C3=NC(CCC(=O)NCc4ccco4)C(=O)N23)cc1 (stereo unspecified) | 1% | -10% | 1% | 27% | -8% | 7%
Cc1ccc(C(=O)c2sc(Nc3ccc(F)cc3)nc2N)c(C)c1 | x | -24% | -27% | -23% | -21% | -16%
Cc1ccc(CCC(=O)Nc2ccc(S(N)(=O)=O)cc2)o1 | -16%[57.1 µM] | -27% | -20% | -16% | -6% | 14µM*
